Results: the supplement of paper PMC4466140

What was measured:
Test in all cases: SPOT peptide array binding signal intensity (averaged, normalized) (arbitrary units (background-subtracted, floor 0; scale differs between SH3 domains)); higher = stronger binding of the SH3 domain to the peptide
AgAbp1 = molecular target: AgAbp1
Procedure, shortened: (§1)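 The binding signal is the normalized, background-subtracted spot intensity averaged over replicates; its arbitrary units differ between domains. It was obtained by incubating 10 μg/ml GST-fused SH3 domains from four yeast species overnight at 4°C in TBS-based blocking buffer on cellulose membranes with synthetic 15-mer peptides, cysteines replaced by serines, then detecting with anti-GST antibody, HRP anti-mouse secondary and luminol.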

AgBbc1 = molecular target: AgBbc1
Procedure, shortened: as §1

AgBem1-D1 = molecular target: AgBem1-D1
Procedure, shortened: as §1

AgBzz1-D1 = molecular target: AgBzz1-D1
Procedure, shortened: as §1

AgBzz1-D2 = molecular target: AgBzz1-D2
Procedure, shortened: as §1

AgCyk3 = molecular target: AgCyk3
Procedure, shortened: as §1

AgFus1 = molecular target: AgFus1
Procedure, shortened: as §1

AgHof1 = molecular target: AgHof1
Procedure, shortened: as §1

AgHse1 = molecular target: AgHse1
Procedure, shortened: as §1

AgLsb1 = molecular target: AgLsb1
Procedure, shortened: as §1

AgLsb4 = molecular target: AgLsb4
Procedure, shortened: as §1

AgMyo5 = molecular target: AgMyo5
Procedure, shortened: as §1

AgNbp2 = molecular target: AgNbp2
Procedure, shortened: as §1

AgRvs167 = molecular target: AgRvs167
Procedure, shortened: as §1

AgSho1 = molecular target: AgSho1
Procedure, shortened: as §1

AgSla1-D1-D2 = molecular target: AgSla1-D1-D2
Procedure, shortened: as §1

AgSla1-D3 = molecular target: AgSla1-D3
Procedure, shortened: as §1

CaAbp1-D1 = molecular target: CaAbp1-D1
Procedure, shortened: as §1

CaAbp1-D2 = molecular target: CaAbp1-D2
Procedure, shortened: as §1

CaBbc1 = molecular target: CaBbc1
Procedure, shortened: as §1

CaBem1-D1 = molecular target: CaBem1-D1
Procedure, shortened: as §1

CaBzz1-D1 = molecular target: CaBzz1-D1
Procedure, shortened: as §1

CaBzz1-D2 = molecular target: CaBzz1-D2
Procedure, shortened: as §1

CaCyk3 = molecular target: CaCyk3
Procedure, shortened: as §1

CaFus1 = molecular target: CaFus1
Procedure, shortened: as §1

CaHof1 = molecular target: CaHof1
Procedure, shortened: as §1

CaHse1 = molecular target: CaHse1
Procedure, shortened: as §1

CaLsb1 = molecular target: CaLsb1
Procedure, shortened: as §1

CaLsb4 = molecular target: CaLsb4
Procedure, shortened: as §1

CaMyo5 = molecular target: CaMyo5
Procedure, shortened: as §1

CaNbp2 = molecular target: CaNbp2
Procedure, shortened: as §1

CaRvs167 = molecular target: CaRvs167
Procedure, shortened: as §1

CaRvs167-3 = molecular target: CaRvs167-3
Procedure, shortened: as §1

CaSho1 = molecular target: CaSho1
Procedure, shortened: as §1

CaSla1-D1-D2 = molecular target: CaSla1-D1-D2
Procedure, shortened: as §1

CaSla1-D3 = molecular target: CaSla1-D3
Procedure, shortened: as §1

ScAbp1 = molecular target: ScAbp1
Procedure, shortened: as §1

ScBbc1 = molecular target: ScBbc1
Procedure, shortened: as §1

ScBem1-D1 = molecular target: ScBem1-D1
Procedure, shortened: as §1

ScBzz1-D1 = molecular target: ScBzz1-D1
Procedure, shortened: as §1

ScBzz1-D2 = molecular target: ScBzz1-D2
Procedure, shortened: as §1

ScCyk3 = molecular target: ScCyk3
Procedure, shortened: as §1

ScFus1 = molecular target: ScFus1
Procedure, shortened: as §1

ScHof1 = molecular target: ScHof1
Procedure, shortened: as §1

ScHse1 = molecular target: ScHse1
Procedure, shortened: as §1

ScLsb1 = molecular target: ScLsb1
Procedure, shortened: as §1

ScLsb2 = molecular target: ScLsb2
Procedure, shortened: as §1

ScLsb3 = molecular target: ScLsb3
Procedure, shortened: as §1

ScLsb4 = molecular target: ScLsb4
Procedure, shortened: as §1

ScMyo3 = molecular target: ScMyo3
Procedure, shortened: as §1

ScMyo5 = molecular target: ScMyo5
Procedure, shortened: as §1

ScNbp2 = molecular target: ScNbp2
Procedure, shortened: as §1

ScPex13 = molecular target: ScPex13
Procedure, shortened: as §1

ScRvs167 = molecular target: ScRvs167
Procedure, shortened: as §1

ScSho1 = molecular target: ScSho1
Procedure, shortened: as §1

ScSla1-D1-D2 = molecular target: ScSla1-D1-D2
Procedure, shortened: as §1

ScSla1-D3 = molecular target: ScSla1-D3
Procedure, shortened: as §1

SpAbp1-D1 = molecular target: SpAbp1-D1
Procedure, shortened: as §1

SpBbc1 = molecular target: SpBbc1
Procedure, shortened: as §1

SpBzz1-D1 = molecular target: SpBzz1-D1
Procedure, shortened: as §1

SpBzz1-D2 = molecular target: SpBzz1-D2
Procedure, shortened: as §1

SpCyk3 = molecular target: SpCyk3
Procedure, shortened: as §1

SpHof1 = molecular target: SpHof1
Procedure, shortened: as §1

SpHof1-2 = molecular target: SpHof1-2
Procedure, shortened: as §1

SpHof1-3 = molecular target: SpHof1-3
Procedure, shortened: as §1

SpHse1 = molecular target: SpHse1
Procedure, shortened: as §1

SpLsb1 = molecular target: SpLsb1
Procedure, shortened: as §1

SpLsb4 = molecular target: SpLsb4
Procedure, shortened: as §1

SpMyo1 = molecular target: SpMyo1
Procedure, shortened: as §1

SpNbp2 = molecular target: SpNbp2
Procedure, shortened: as §1

SpPex13 = molecular target: SpPex13
Procedure, shortened: as §1

SpRvs167 = molecular target: SpRvs167
Procedure, shortened: as §1

SpSla1-D1-D2 = molecular target: SpSla1-D1-D2
Procedure, shortened: as §1

SpSla1-D3 = molecular target: SpSla1-D3
Procedure, shortened: as §1

With SGVRLPAPPPPPRRG the “SPOT peptide array binding signal intensity” value (AgAbp1) was 606, the “SPOT peptide array binding signal intensity” value (AgBbc1) was 1230 and the “SPOT peptide array binding signal intensity” value (AgBem1-D1) was 36. The “SPOT peptide array binding signal intensity” value (AgBzz1-D1) was 404, the “SPOT peptide array binding signal intensity” value (AgBzz1-D2) was 140 and the “SPOT peptide array binding signal intensity” value (AgCyk3) was 2. For the same binder, the “SPOT peptide array binding signal intensity” value (AgFus1) was 21, the “SPOT peptide array binding signal intensity” value (AgHof1) was 472 and the “SPOT peptide array binding signal intensity” value (AgHse1) was 24.5. The “SPOT peptide array binding signal intensity” value (AgLsb1) was 699, the “SPOT peptide array binding signal intensity” value (AgLsb4) was 1040 and the “SPOT peptide array binding signal intensity” value (AgMyo5) was 579. The “SPOT peptide array binding signal intensity” value (AgNbp2) was 1250, the “SPOT peptide array binding signal intensity” value (AgRvs167) was 1310 and the “SPOT peptide array binding signal intensity” value (AgSho1) was 36. For the same binder, the “SPOT peptide array binding signal intensity” value (AgSla1-D1-D2) was 38, the “SPOT peptide array binding signal intensity” value (AgSla1-D3) was 61 and the “SPOT peptide array binding signal intensity” value (CaAbp1-D1) was 1510. The “SPOT peptide array binding signal intensity” value (CaAbp1-D2) was 1030, the “SPOT peptide array binding signal intensity” value (CaBbc1) was 1050 and the “SPOT peptide array binding signal intensity” value (CaBem1-D1) was 544. The “SPOT peptide array binding signal intensity” value (CaBzz1-D1) was 3080, the “SPOT peptide array binding signal intensity” value (CaBzz1-D2) was 1360 and the “SPOT peptide array binding signal intensity” value (CaCyk3) was 44. For the same binder, the “SPOT peptide array binding signal intensity” value (CaFus1) was 74, the “SPOT peptide array binding signal intensity” value (CaHof1) was 114 and the “SPOT peptide array binding signal intensity” value (CaHse1) was 20. For the same binder, the “SPOT peptide array binding signal intensity” value (CaLsb1) was 0.5, the “SPOT peptide array binding signal intensity” value (CaLsb4) was 1890 and the “SPOT peptide array binding signal intensity” value (CaMyo5) was 42.

For RKRAPTPPAPSRSEK, the “SPOT peptide array binding signal intensity” value (AgAbp1) was 639, the “SPOT peptide array binding signal intensity” value (AgBbc1) was 146 and the “SPOT peptide array binding signal intensity” value (AgBem1-D1) was 112. For the same binder, the “SPOT peptide array binding signal intensity” value (AgBzz1-D1) was 128, the “SPOT peptide array binding signal intensity” value (AgBzz1-D2) was 98 and the “SPOT peptide array binding signal intensity” value (AgCyk3) was 2. For the same binder, the “SPOT peptide array binding signal intensity” value (AgFus1) was ≤ 0, the “SPOT peptide array binding signal intensity” value (AgHof1) was 25 and the “SPOT peptide array binding signal intensity” value (AgHse1) was 171. For the same binder, the “SPOT peptide array binding signal intensity” value (AgLsb1) was 253, the “SPOT peptide array binding signal intensity” value (AgLsb4) was 35.5 and the “SPOT peptide array binding signal intensity” value (AgMyo5) was 0.5. The “SPOT peptide array binding signal intensity” value (AgNbp2) was 1300, the “SPOT peptide array binding signal intensity” value (AgRvs167) was 4.33 and the “SPOT peptide array binding signal intensity” value (AgSho1) was 5. For the same binder, the “SPOT peptide array binding signal intensity” value (AgSla1-D1-D2) was 167, the “SPOT peptide array binding signal intensity” value (AgSla1-D3) was 21.8 and the “SPOT peptide array binding signal intensity” value (CaAbp1-D1) was 3830. The “SPOT peptide array binding signal intensity” value (CaAbp1-D2) was 3240, the “SPOT peptide array binding signal intensity” value (CaBbc1) was 426 and the “SPOT peptide array binding signal intensity” value (CaBem1-D1) was 306. For the same binder, the “SPOT peptide array binding signal intensity” value (CaBzz1-D1) was 2860, the “SPOT peptide array binding signal intensity” value (CaBzz1-D2) was 3180 and the “SPOT peptide array binding signal intensity” value (CaCyk3) was 12. The “SPOT peptide array binding signal intensity” value (CaFus1) was 106, the “SPOT peptide array binding signal intensity” value (CaHof1) was 0.25 and the “SPOT peptide array binding signal intensity” value (CaHse1) was 3.25. For the same binder, the “SPOT peptide array binding signal intensity” value (CaLsb1) was 5.5, the “SPOT peptide array binding signal intensity” value (CaLsb4) was 249 and the “SPOT peptide array binding signal intensity” value (CaMyo5) was 3.5. For the same binder, the “SPOT peptide array binding signal intensity” value (CaNbp2) was 797, the “SPOT peptide array binding signal intensity” value (CaRvs167) was 27.8 and the “SPOT peptide array binding signal intensity” value (CaRvs167-3) was 20.2. The “SPOT peptide array binding signal intensity” value (CaSho1) was 4, the “SPOT peptide array binding signal intensity” value (CaSla1-D1-D2) was 1150 and the “SPOT peptide array binding signal intensity” value (CaSla1-D3) was ≤ 0. The “SPOT peptide array binding signal intensity” value (ScAbp1) was 187, the “SPOT peptide array binding signal intensity” value (ScBbc1) was 114 and the “SPOT peptide array binding signal intensity” value (ScBem1-D1) was 21.5. The “SPOT peptide array binding signal intensity” value (ScBzz1-D1) was 128, the “SPOT peptide array binding signal intensity” value (ScBzz1-D2) was 26 and the “SPOT peptide array binding signal intensity” value (ScCyk3) was 9.5. The “SPOT peptide array binding signal intensity” value (ScFus1) was ≤ 0, the “SPOT peptide array binding signal intensity” value (ScHof1) was 0.75 and the “SPOT peptide array binding signal intensity” value (ScHse1) was 762. The “SPOT peptide array binding signal intensity” value (ScLsb1) was 89.5, the “SPOT peptide array binding signal intensity” value (ScLsb2) was 6 and the “SPOT peptide array binding signal intensity” value (ScLsb3) was 1010. For the same binder, the “SPOT peptide array binding signal intensity” value (ScLsb4) was 31.5, the “SPOT peptide array binding signal intensity” value (ScMyo3) was 5 and the “SPOT peptide array binding signal intensity” value (ScMyo5) was 1.5. The “SPOT peptide array binding signal intensity” value (ScNbp2) was 2100, the “SPOT peptide array binding signal intensity” value (ScPex13) was 30.5 and the “SPOT peptide array binding signal intensity” value (ScRvs167) was 544. For the same binder, the “SPOT peptide array binding signal intensity” value (ScSho1) was 172, the “SPOT peptide array binding signal intensity” value (ScSla1-D1-D2) was 1970 and the “SPOT peptide array binding signal intensity” value (ScSla1-D3) was 46.5. The “SPOT peptide array binding signal intensity” value (SpAbp1-D1) was 1150, the “SPOT peptide array binding signal intensity” value (SpBbc1) was ≤ 0 and the “SPOT peptide array binding signal intensity” value (SpBzz1-D1) was 428. For the same binder, the “SPOT peptide array binding signal intensity” value (SpBzz1-D2) was 157, the “SPOT peptide array binding signal intensity” value (SpCyk3) was ≤ 0 and the “SPOT peptide array binding signal intensity” value (SpHof1) was 140. For the same binder, the “SPOT peptide array binding signal intensity” value (SpHof1-2) was 5.75, the “SPOT peptide array binding signal intensity” value (SpHof1-3) was 486 and the “SPOT peptide array binding signal intensity” value (SpHse1) was 123. For the same binder, the “SPOT peptide array binding signal intensity” value (SpLsb1) was 39.2, the “SPOT peptide array binding signal intensity” value (SpLsb4) was 1110 and the “SPOT peptide array binding signal intensity” value (SpMyo1) was 4.5. For the same binder, the “SPOT peptide array binding signal intensity” value (SpNbp2) was 67.5, the “SPOT peptide array binding signal intensity” value (SpPex13) was ≤ 0 and the “SPOT peptide array binding signal intensity” value (SpRvs167) was 450. For the same binder, the “SPOT peptide array binding signal intensity” value (SpSla1-D1-D2) was 199 and the “SPOT peptide array binding signal intensity” value (SpSla1-D3) was ≤ 0.
